A selection: hits, their analogues and other compounds. The true share with any hit is near 21%.
Pf growth 48h: inhibits P. falciparum growth in the first generation, 48 h | 310,000 compounds, 5.9% hits | Potency, µM (titrated, usually from 28.7 µM), for inactives: top-dose activity change, negative = inhibition, actives largely listed as inhibitors | AID 504832 | P. falciparum luciferase growth in erythrocytes, 48 h; further: potency means the concentration at half of the fitted maximal effect; on the % scale 0 is the no-effect control and ±100 the full control effect
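Growth was read as firefly luciferase luminescence after a 48 h, 37 C, 5% CO2 exposure of compounds to reporter-bearing P. falciparum cultures (0.1% parasitemia, 2% hematocrit final) in Albumax-supplemented RPMI 1640.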
Cycloheximide cs: counter-screen for Shiga toxin inhibitors: cycloheximide protein synthesis inhibition. AID 2314. max response, %. cell reporter, cycloheximide protein synthesis inhibition counterscreen. 300,000 compounds, 12% hits; in the data active means max response mostly above about 13%, no sharp cut-off; inactive means mostly below about 14%; further: read at 38.3 µM for the half of the compounds with a filed dose; 0% is about no effect
Pf growth 96h: P. falciparum growth inhibition at 96 hours. P. falciparum luciferase reporter growth, 96 h. Potency, µM (highest dose often 28.7 µM), for inactives: at the highest dose activity change, negative = inhibition, most hits filed as inhibitors. 320,000 compounds, 6.9% hits; further: potency means the concentration at half of the fitted maximal effect; on the % scale 0 is the no-effect control and ±100 the full control effect
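Readout is luminescence from an integrated firefly luciferase in P. falciparum. Red cells, 2% hematocrit and 0.05% parasitemia final, were cultured with compound through two parasite generations (96 hours) at 37 C, 5% CO2.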
Shiga toxin inh: Shiga toxin inhibition; Vero cells, Shiga toxin protein synthesis inhibition reporter; inhibition, % at 38.7 µM; AID 2315; 290,000 compounds, 9.2% hits; in the data active means inhibition mostly above about 28%, no sharp cut-off; inactive means mostly below about 43%; further: 0% is about no effect
An asterisk follows results filed as active; i = inactive; ? = inconclusive; · = no result given; [ ] = remark or other dose. Unless noted, the call rests on the fitted dose curve; in most records, active means well fitted inhibition curve with a large enough effect; inconclusive means small, poorly fitted or top-dose-only effect, or another doubt; inactive means no such curve, though single readings can be large or run the other way.

SMILES | Pf growth 48h | Cycloheximide cs | Pf growth 96h | Shiga toxin inh
CC1CCCCC1NC(=O)COc1ncnc2sccc12 (configuration not stated) | -2% | · | ? | ·
Oc1c(/C=N/Nc2cccc3cccnc23)ccc2ccccc12 | 5.9µM* | 74* | 9% | 90*
CCOCCn1c(C)c(C(=O)OCC)c2cc(O)c3ccccc3c21 | 2.3µM* | · | 3.7µM* | ·
CCOC(=O)C1CCN(C(=O)C2CCCN2S(=O)(=O)c2ccc(Cl)cc2)CC1 (configuration not stated) | 0% | -2 | 10µM* | -13
Cc1cccnc1NC(=O)C(C)N1C(=O)c2ccccc2C1=O (configuration not stated) | 14% | 4 | 13% | 5
COc1ccc(CN(C)C(=O)c2ccc(Cl)c(S(=O)(=O)NCc3cccnc3)c2)cc1F | ? | · | -2% | ·
O=C(Nc1cccc2cccnc12)C(Cl)(Cl)Cl | · | 10 | · | 29
COc1ccc(NC(=O)c2ccccc2Cl)c(NC(=O)c2ccco2)c1 | -13% | 1 | ? | 40
CCOC(=O)c1c(NC(=O)CSc2nc3ccccc3s2)sc(C(C)=O)c1C | 2% | 1 | 39% | -8
CCSc1nnc(NC(=O)c2ccc3ccccc3n2)s1 | 30% | 26* | -92% | 120*
O=C(OCc1cc(=O)n2c(n1)sc1ccccc12)c1ccc(O)cc1O | 21% | 1 | -20%[5.75 µM] | 18
COc1ccc(C(C(=O)NC2CCCCC2)N(Cc2cccs2)C(=O)Cc2c[nH]c3ccccc23)cc1 (configuration not stated) | ? | -1 | 46% | -4
O=C(COc1ccc2ccccc2c1)NCCNC(=O)COc1ccc2ccccc2c1 | · | 11 | ? | -5
O=C(CC1CC2CCC1C2)N1CCN(S(=O)(=O)c2ccccc2C(F)(F)F)CC1 (configuration not stated) | 12µM* | · | ? | ·
COC(=O)C1=CN(Cc2ccccc2)C=C(C(=O)OC)C1c1cc(F)ccc1F | 7.4µM* | 6 | 7.4µM* | -7
Cc1ccccc1CNS(=O)(=O)c1csc(C(N)=O)c1 | -27% | 6 | 6.6µM* | -3
CC(C)(C)c1cc(=O)n(-c2ccccc2)[nH]1 | ? | 18 | 10µM* | 28
Cc1cc(C)c2nc(N3C(=O)C(O)=C(C(=O)c4ccco4)C3c3ccco3)sc2c1 (configuration not stated) | 4% | 2 | 50% | 26
O=C(CCS(=O)(=O)c1ccccc1)Nc1ccccc1F | 29% | 14 | 233% | 37
CCOC(=O)N1CCC(NC(=O)CC2C(=O)NCCN2Cc2ccccc2F)CC1 (configuration not stated) | 18% | -3 | 19% | -3
COc1cccc(O)c1CN1CCC(C(=O)Nc2ccc(-c3cccc(C)c3)cc2)CC1 | 4.1µM* | 1 | 4.1µM* | 22
O=C(NCCCCc1ccccc1)Nc1ccc(F)cc1F | 7% | 21 | ? | 34
Cc1cc(Cl)cc2sc(NC(=O)C3CC3)nc12 | 38% | 11* | 68% | 15
O=C(/C=C/Nc1ccc(S(=O)(=O)Nc2ncccn2)cc1)c1cccs1 | 41% | 25* | 49% | 55*
C/C(=N\Nc1nccnc1Cl)c1ccc(F)cc1 | 0% | 33* | -12% | 85*
SMILES | Pf growth 48h | Cycloheximide cs | Pf growth 96h | Shiga toxin inh
CO/N=C/c1ccc(OC)c(Oc2nc(OC)cc(OC)n2)c1 | 2% | 0 | 21% | 2
C#CCOCCOCCOCCNc1nc(N2CCN(C(=O)[C@H]([C@@H](C)CC)n3cc(CCCN=C(N)N)nn3)CC2)nc(N2CCN(C(=O)[C@H](C)n3cc(CCCN=C(N)N)nn3)CC2)n1 | ? | -3 | 0.17µM* | -15
Cc1cccc(N2CC(C(=O)NCc3ccco3)CC2=O)c1C (configuration not stated) | -15% | · | -14% | ·
Cc1cccc(NC(=S)N2CCN(S(=O)(=O)c3ccc(F)cc3)CC2)c1 | 2.1µM* | -1 | ? | -4
COc1ccc(NC(=O)c2cc(S(=O)(=O)N3CCCC3)ccc2C)cn1 | -17% | · | 15% | ·
COc1ccc(COC(=O)C2=C(C)NC(=O)NC2c2ccc(F)cc2)cc1 (configuration not stated) | ? | -3 | 2.9µM* | 0
Cc1ccc(-c2cc(C(=O)N3CCN(c4ccccc4O)CC3)c3ccccc3n2)o1 | ? | 35* | 13µM* | 66*
Cc1ccc(-n2ncc3c(=O)n(CC(=O)N(C(C)C)C(C)C)cnc32)cc1 | 1% | -2 | 13µM* | -12
Cc1ccc2c(COC(=O)c3ccccc3F)cc(=O)oc2c1 | 243% | 27* | 223% | 128*
COCCn1cnnc1SCC(=O)Nc1cc(OC)c([N+](=O)[O-])cc1C | ? | -6 | ? | -5
O=C(N/N=C/c1ccccn1)c1cc(-c2ccc(Br)cc2)nc2ccccc12 | ? | -3 | -15% | 8
CSc1ccc(S(=O)(=O)NC2CC2)cc1 | 20% | -3 | ? | -2

Bioassay records deposited in PubChem by National Center for Advancing Translational Sciences (NCATS).
